# The source holds several records for some structures; these can differ, active in one and inactive in another. The source made the active and inactive calls. Rule for the calls: active = hit-call score of the fitted dose curve at least 0.9, where 1 is the maximum; inactive = score below 0.9.
# Tests used:
# [1] = ATG_CRE_CIS: Attagene CIS-FACTORIAL HepG2 Assay for human cAMP Responsive Element (CRE) binding protein 3 (AID 2282926); conditions: HepG2 CRE cis-reporter, Attagene multiplexed mRNA; actives raise or lower the signal
# Summary of the method: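 Human liver HepG2, transient MRTU transfection, 24 h compound exposure. Total RNA → oligo(dT) RT → PCR → 6-FAM primer extension → HpaI cut → CE. Activity called both directions vs DMSO.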
# [2] = molecular target: CCAAT/enhancer-binding protein beta (Homo sapiens) (UniProt P17676); assay: ATG_C_EBP_CIS: Attagene CIS-FACTORIAL HepG2 Assay for human CCAAT/Enhancer Binding Protein (C/EBP) beta (AID 2282927); conditions: HepG2 Attagene cis-factorial transcription factor reporter; actives raise or lower the signal
# CCAAT/enhancer-binding protein beta (Homo sapiens), sequence (P17676 whole entry, looked up, the tested form may be a part): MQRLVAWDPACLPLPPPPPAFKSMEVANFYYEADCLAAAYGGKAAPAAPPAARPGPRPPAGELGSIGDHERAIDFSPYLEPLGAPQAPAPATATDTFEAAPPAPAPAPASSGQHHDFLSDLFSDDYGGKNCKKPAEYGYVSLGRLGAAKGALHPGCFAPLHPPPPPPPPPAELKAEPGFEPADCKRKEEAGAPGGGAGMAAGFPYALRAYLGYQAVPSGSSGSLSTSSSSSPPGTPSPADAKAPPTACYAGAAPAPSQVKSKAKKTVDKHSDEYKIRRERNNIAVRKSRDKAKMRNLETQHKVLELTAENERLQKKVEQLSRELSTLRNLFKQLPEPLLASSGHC
# Summary of the method: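 Chemical-treated HepG2 cells (24 h) bearing cis-regulated reporter constructs were processed for total RNA, then reverse transcription, PCR amplification, fluorescent primer extension and fragment analysis; gain- and loss-of-signal were fitted against DMSO.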
# [3] = ATG_CMV_CIS: Attagene CIS-FACTORIAL HepG2 Assay for human CMV (Internal Marker) (AID 2282928); conditions: HepG2 CMV promoter reporter, transcription factor profiling; actives raise or lower the signal;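 note: endpoint acts as a background internal control marker rather than a target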
# Summary of the method: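 Cell system: HepG2, transiently transfected multiple reporter units under cis promoters. Exposure: 24 h. Detection: RT-PCR, FAM labeling, HpaI digestion, capillary electrophoresis. Analysis: bidirectional, DMSO baseline.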
SMILES,outcome [1],outcome [2],outcome [3],AC50 [3],AC50 [2],AC50 [1]
CCCCCCCCCCCC,inactive,inactive,inactive,–,–,–
O=C1OC(=O)C(F)(F)C1(F)F,inactive,inactive,inactive,–,–,–
O=S(=O)(O)C(F)(F)C(F)(F)C(F)(F)C(F)(F)C(F)(F)C(F)(F)C(F)(F)C(F)(F)C(F)(F)C(F)(F)F,inactive,inactive,inactive,–,–,–
Oc1c(Cl)cc(Cl)cc1Sc1cc(Cl)cc(Cl)c1O,inactive,inactive,inactive,–,–,–
Cc1ccc(C(=O)c2ccccc2)cc1,inactive,inactive,–,61.1 µM (active),–,–
CCCCCCCCCCCCCCCCCC[N+](C)(C)Cc1ccccc1,inactive,–,inactive,–,75.8 µM (active),–
C=CC(=C)CC/C=C(\C)CCC=C(C)C,inactive,inactive,inactive,–,–,–
FC(F)(F)C(F)(F)C(F)(F)C(F)(F)I,inactive,inactive,inactive,–,–,–
Oc1cccc2c(O)cccc12,inactive,inactive,–,64.5 µM (active),–,–
COc1cc([N+](=O)[O-])ccc1N,inactive,inactive,inactive,–,–,–
NS(=O)(=O)O,inactive,inactive,inactive,–,–,–
O=CC(F)(F)C(F)(F)C(F)(F)C(F)F,inactive,inactive,inactive,–,–,–
Nc1ccc(O)c(C(=O)O)c1,inactive,inactive,inactive,–,–,–
FC(F)(F)C(F)(F)C(F)(F)Br,inactive,inactive,inactive,–,–,–
COC(O)c1ccccc1 (centres undefined),inactive,inactive,inactive,–,–,–
COC(=O)C(F)(F)C(F)(F)C(F)(F)C(F)(F)C(F)(F)F,inactive,inactive,inactive,–,–,–
C=CC(F)(F)C(F)(F)C(F)(F)C(F)(F)F,inactive,inactive,inactive,–,–,–
Cc1cc(Cc2cc(C)cc(C(C)(C)C)c2O)c(O)c(C(C)(C)C)c1,–,–,–,7.15 µM (active),31.8 µM (active),23.7 µM (active)
COc1cccc(O)c1,inactive,inactive,inactive,–,–,–
O=C(C=C(O)C(F)(F)F)C(F)(F)F,inactive,inactive,inactive,–,–,–
C[C@]12CC[C@@H]3c4ccc(O)cc4CC[C@H]3[C@@H]1CC[C@@H]2OC(=O)CCC1CCCC1,inactive,–,–,25.3 µM (active),137 µM (active),–
CC[N+](CC)(CC)Cc1ccccc1,inactive,inactive,inactive,–,–,–
Oc1c(Cl)ccc(Cl)c1Cl,inactive,inactive,inactive,–,–,–
c1cc[nH]c1,inactive,inactive,inactive,–,–,–
CC(C)c1c(C(=O)Nc2ccccc2)c(-c2ccccc2)c(-c2ccc(F)cc2)n1CC[C@@H](O)C[C@@H](O)CC(=O)O,inactive,inactive,inactive,25.6 µM (active),–,–
O=C(O)c1cccc(C(=O)O)n1,inactive,inactive,inactive,–,–,–

# From PubChem BioAssay (EPA / NIEHS)
